Growth data for 34 compounds are collected here from PubChem BioAssay (NCI).

Several values for one entry are separate records, joined by “and”; a condition that tells them apart may be missing. Identical values can stand only once. The panel holds about 83,000 compounds, 20% with a hit somewhere; the sample as a whole holds those more often.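 A percent growth of 40 corresponds to 60% growth inhibition; 0 means no net growth; -100 means all cells died. Active threshold: below 10.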 Activity calls are given as the source filed them.

The subject of this assay is MDA-MB-468 breast. Put plainly: NCI-60 one-dose screen, 48 h (100 = growth as untreated, 0 = no growth, -100 = all killed). As to conditions: 10 µM unless noted.
Regarding `COc1ccc(/C(=C\c2ccccc2)C(=O)O)cc1OC`, the growth was 93.2% (inactive).
Consider `C1CCC(C(CC2CCCCN2)C2CCCCC2)CC1` (centres undefined), for which the growth was -90.1% (active).
`CC/C=C\C/C=C\C[C@H]1C/C=C2/C(=O)C=C[C@H]2C/C=C\CCC(=O)O1`: the growth was -7.14% (active).
As to `CC[C@H](CC[C@@H](C)[C@H]1CC[C@H]2[C@@H]3/C(=C/c4cccnc4)C(=O)C4=CC(=O)CC[C@]4(C)[C@H]3CC[C@]12C)C(C)C`, the growth is 97% (inactive).
Consider `CC(C)(C)n1cc(-c2ccnc(NCCNS(=O)(=O)c3ccccc3)c2)c(-c2cccc(O)c2)n1`, for which the growth is 11.1% (inactive).
Regarding `Cc1ccc(NC(=O)c2nc(S(C)(=O)=O)oc2-c2ccc(F)cc2)cc1Nc1ccc2ncn(C)c(=O)c2c1`, the growth was 16.8% (inactive).
`Cc1ccc(-c2cc3nc(-c4ccccc4)nc(C(Cl)Cl)n3n2)cc1`: the growth is -61.4% (active).
With `CS(=O)(=O)c1cccnn1`, the growth was 74% (inactive).
In the case of `CC(C)(C)[Si](C)(C)OC1[C@@H](CNC(=O)NC(=O)CCl)O[C@@H](n2cnc3c(N)ncnc32)[C@H]1O[Si](C)(C)C(C)(C)C` (some centres undefined) it was -2.45% (active); in that of `N=C1/C(=C2\NC3C=CC=CC3S2)C(c2ccc(Cl)cc2)C2C(=O)N(c3ccccc3)C(=S)N12` (centres undefined), 97.9% (inactive); in that of `O=C1c2ccccc2C(=O)c2c1ccc1[nH]c(CCl)nc21`, -28.6% (active).
In the case of `O=C1c2cccnc2-c2nccc3c2c1nc1cc(Br)ccc13` it was -54.6% (active).
In the case of `C(=C(\C1=NCCN1)n1cnc2ccccc21)/c1cccc2ccccc12` it was 80.6% (inactive); in that of `C=CCSc1nc2ccccc2cc1/C=N/O`, 82% (inactive); in that of `COc1ccc(-c2nc(C(Cl)Cl)nc3cc(-c4ccccc4)nn23)cc1`, -55.8% (active).
For the compound `COc1cccc(-c2nc3occn3c2-c2ccnc(NCCNS(=O)(=O)c3ccc(C(F)(F)F)cc3)n2)c1`, the growth was 77.4% (inactive).
The value for `CN(C)C(=O)OCc1nc2c(N3CCOCC3)nc(-c3ccccc3)nc2n1C` was -61.1% (active); that for `O=C(/C=C/c1cccc(O)c1)c1cccc(-n2cc(-c3ccc(Cl)cc3)[nH]c2=O)c1` was 37.6% (inactive); that for `COc1cc(CSc2nc3ccc(Cl)cc3c(=O)n2-c2ccccc2)cc(OC)c1OC` was 57.4% (inactive).
Consider `CN1C(=O)CNC(=O)[C@H](NC(=O)c2nc3ccccc3cc2O)CSSC[C@H]1C(=O)NCCCc1nc2ccccc2cc1O`, for which the growth was 22.3% (inactive).
For the compound `CSc1cnc2ccccc2n1`, the growth was 119% (inactive).
With `COc1cc2c(cc1OC)-c1ccc3cc4c(cc3c1N(CCCN1CCCCC1)C2)OCO4`, the growth is 56.5% (inactive).
The value for `COc1cccc(NC(=O)c2cccc(-c3cc(=O)c4c(OC)c(OC)c(OC)cc4o3)c2)c1` was 79% (inactive); that for `CCOC(=O)c1cc2c(n1C)-c1nc(NC(C)=O)sc1CCC2` was 79.8% (inactive); that for `CCC(c1cccc(O)c1)C(CC)c1cccc(O)c1` (centres undefined) was 24.1% (inactive).
Take `CCCNNC(=O)c1ccc(-c2ccc(NC(=O)CCCCCCC(=O)N[C@H](C(=O)N3C[C@H](O)C[C@H]3C(=O)N[C@@H](C)c3ccc(-c4scnc4C)cc3)C(C)(C)C)cc2)cc1`: the growth was -10.1% (active).
On to `COc1cc([C@@H]2c3cc4c(cc3C(O[C@@H]3O[C@@H]5CO[C@@H](c6cccs6)OC5[C@H](O)[C@H]3O)C3COC(=O)[C@@H]32)OCO4)cc(OC)c1O` (some centres undefined), for which the growth is -58.9% (active).
For the compound `COc1ccc(-c2nc(-c3nc4cc(C)c(C)cc4[nH]3)cc3c2[nH]c2ccccc23)cc1`, the growth is -27.7% (active).
As for `CCCCCC(=O)N1c2ccccc2NC2=C(C(=O)CC(c3ccc(OC)c(OC)c3)C2)C1c1ccc(C(F)(F)F)cc1` (centres undefined), the growth is 14.2% (inactive).
Take `O=C1c2ccc3c4c(ccc(c24)C(=O)N1CCCNCc1ccccc1Cl)C(=O)N(CCCNCc1ccccc1Cl)C3=O`: the growth is -89% (active).
For the compound `CC[C@]12C=CCN3CC[C@]4(C(=C(C(=O)OC)C1)Nc1cc5c(cc14)[C@@H]1[C@H](O5)[C@@H](O)[C@@]4(CC)CC(C(=O)OC)=C5Nc6cc(O)ccc6[C@@]56CCN1C46)C32` (some centres undefined), the growth was -51% (active).
Turning to `Cn1c(NCCc2ccc(O)c(O)c2)nc2c1c(=O)n(Cc1ccc(Cl)c(Cl)c1)c(=O)n2C`, the growth is 49.4% (inactive).
`Cc1ccc(S(=O)(=O)NCCCNc2nccc(-c3c(-c4cccc(F)c4)nc4occn34)n2)cc1`: the growth is 55.6% (inactive).
The value for `O=C1OC2(c3ccccc31)c1ccc(O)c(O)c1Oc1c2ccc(O)c1O` was 96.8% (inactive) and 113% (inactive).
